The record followed here is PubChem BioAssay AID687016 (The Scripps Research Institute Molecular Screening Center, 2013).

Values joined by “and” are separate entries in the source; they are usually repeats but may differ in a detail not shown here. Identical values can stand only once. The campaign covered roughly 370,000 compounds. About 2,800 (0.76%) were called active. This is one part of a sample in which actives are shown more often than they occur. Rule as the data show it: active = inhibition above about 21%; inactive = the rest. Some compounds were tested as several samples or in several runs, with calls that do not always agree.

Sequence of E3 ubiquitin-protein ligase UHRF1 (Homo sapiens) (Q96T88 whole entry, looked up, the tested form may be a part): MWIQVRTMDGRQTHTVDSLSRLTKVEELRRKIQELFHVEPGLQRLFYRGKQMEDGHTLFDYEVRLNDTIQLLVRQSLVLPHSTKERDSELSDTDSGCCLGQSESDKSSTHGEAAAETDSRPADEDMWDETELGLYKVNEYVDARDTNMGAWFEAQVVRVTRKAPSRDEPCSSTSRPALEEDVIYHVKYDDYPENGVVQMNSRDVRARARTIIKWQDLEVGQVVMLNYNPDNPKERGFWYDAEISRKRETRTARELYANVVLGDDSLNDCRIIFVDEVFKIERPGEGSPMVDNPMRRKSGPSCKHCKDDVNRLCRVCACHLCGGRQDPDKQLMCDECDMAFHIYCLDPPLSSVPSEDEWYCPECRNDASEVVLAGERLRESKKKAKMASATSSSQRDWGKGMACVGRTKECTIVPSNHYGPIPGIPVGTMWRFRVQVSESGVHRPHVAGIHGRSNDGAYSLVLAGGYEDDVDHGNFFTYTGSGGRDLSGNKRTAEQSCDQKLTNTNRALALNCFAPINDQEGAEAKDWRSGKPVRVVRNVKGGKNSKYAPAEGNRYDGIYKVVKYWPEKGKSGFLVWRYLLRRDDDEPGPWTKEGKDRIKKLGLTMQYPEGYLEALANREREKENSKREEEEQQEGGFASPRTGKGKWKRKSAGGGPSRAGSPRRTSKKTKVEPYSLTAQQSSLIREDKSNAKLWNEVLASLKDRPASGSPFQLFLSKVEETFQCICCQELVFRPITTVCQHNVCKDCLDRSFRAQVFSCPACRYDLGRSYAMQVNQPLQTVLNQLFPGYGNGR

This assay addresses E3 ubiquitin-protein ligase UHRF1 (Homo sapiens) (UniProt Q96T88). The experiment in a line: UHRF1 methylated DNA binding inhibitors, primary screen, counter-screen for MBD2 inhibitor project, biochemical, TR-FRET, human UHRF1, single concentration (AID 687016).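 Also: UHRF1 SRA domain binding a hemimethylated CpG hairpin DNA probe; 0% = median of test compound wells and 100% = reference inhibitor.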 The note with it: UHRF1 binding to methylated oligo, at 4.4 µM, stronger effect = higher value.
For the compound `CC1CN(CCCOc2ccccc2-c2ccccc2)CC(C)O1` (configuration not stated), the inhibition was 1.48% (inactive).

`COc1ccc(N2CCN(C(=O)CNC(=O)c3ccc(C(C)(C)C)cc3)CC2)cc1`: the inhibition is -2.46% (inactive).

On to `Cc1ccc(C(=O)N(Cc2ccccn2)CC2CCCO2)cc1` (configuration not stated), for which the inhibition was 0.72% (inactive).

For the compound `CO/N=C(\C(=O)N[C@@H]1C(=O)N2C(C(=O)O)=C(COC(C)=O)CS[C@H]12)c1csc(N)n1` (stereo in doubt), the inhibition was 9.54% (inactive) and 0.92% (inactive) and 27.5% (active).

On to `Cc1ccc(-n2c(SCC(=O)Nc3ccc(S(=O)(=O)Nc4nccs4)cc3)nnc2-c2ccccn2)cc1`, for which the inhibition was 2.8% (inactive).

For the compound `COC(=O)C12C=C3CC(c4ccccc4)=C3C(=O)N1Cc1[nH]c3ccccc3c1C2` (configuration not stated), the inhibition is -0.85% (inactive).

For `O=C(Cn1ncc2c3ccccc3n(Cc3ccccc3)c2c1=O)NCCCN1CCOCC1`, the inhibition is 0.46% (inactive).

Consider `CCCCCCCCCOC1OC(CO)C(O)C(O)C1NC(C)=O` (configuration not stated), for which the inhibition was 53.3% (active).

`O=C(COC(=O)c1cc([N+](=O)[O-])ccc1NCc1ccccc1)NC1CCCCC1`: the inhibition is -2.56% (inactive).

As to `COc1ccc(-n2c(COc3ccc(C)cc3)nnc2SCC(=O)Nc2ccc(Oc3ccccc3)cc2)cc1`, the inhibition was -5.28% (inactive).

Regarding `Cc1cc(NS(=O)(=O)c2ccc(NC(=O)CSc3nnc(SCc4ccc(F)cc4)s3)cc2)nc(C)n1`, the inhibition is 3.58% (inactive).

`CC(C)(C)C(=O)CN1C2=NCCN2c2ccccc21`: the inhibition was 0.42% (inactive).

As to `COc1ccc(CCNC(=O)CSc2nc3c([nH]2)c(=O)n(C)c(=O)n3C)cc1`, the inhibition is -0.65% (inactive).

As to `CCOC(=O)[C@@]12CCC3=C1N(CCC3)C(=O)[C@H](CC(=O)N1CCN(C(=O)c3ccco3)CC1)C2`, the inhibition is -1.01% (inactive).

Take `Cc1ccc(S(=O)(=O)NCCC(=O)NNC(=O)C2COc3ccccc3O2)cc1` (configuration not stated): the inhibition was -3.3% (inactive).

Regarding `O=C(Nc1nc(-c2ccco2)c(-c2ccco2)s1)c1ccco1`, the inhibition was 51.4% (active).

On to `Cc1cccc(C(=O)Nc2c(-c3ccc(F)cc3)nc3ncccn23)c1`, for which the inhibition is -2.59% (inactive).

Regarding `O=C(NCC(c1cccs1)N1CCOCC1)c1cc(Cl)ccc1[N+](=O)[O-]` (configuration not stated), the inhibition was 29.1% (active).

On to `CCCN(CCC)C(=S)Nc1cc(C(=O)OC)ccc1C(=O)OC`, for which the inhibition is 20.9% (active).

Turning to `COc1ccc(C(=O)OCCN(C)C2CN(Cc3cn(Cc4cccc(C)c4)nn3)S(=O)(=O)C2)cc1OC` (configuration not stated), the inhibition was 13.8% (inactive).

Regarding `COc1ccc(Cn2cc(COC(=O)N(C)Cc3ccccc3)nn2)cc1`, the inhibition was 1.11% (inactive).

For the compound `C[C@H]1CCC/C=C/C(=O)c2c(O)cc(O)cc2CC(=O)O1`, the inhibition was 0.98% (inactive).

Turning to `Cc1ccc(NC(=O)OCc2cncs2)cc1`, the inhibition is 49.5% (active).

Turning to `CCOc1ccc(N(CC(=O)Nc2c(C)n(C)n(-c3ccccc3)c2=O)S(=O)(=O)c2ccc(Cl)s2)cc1`, the inhibition was -0.95% (inactive).

`CC(CN1CCOCC1)c1ccccc1` (configuration not stated): the inhibition is 55.2% (active).

Turning to `CC(=O)Nc1nonc1-c1nc2ccccc2n1Cc1ccccn1`, the inhibition is 54.5% (active).

`O=C(CCS(=O)(=O)c1ccc(Br)cc1)NCCc1ccc(Cl)cc1`: the inhibition is 0.15% (inactive).

Take `COC[C@@H]1CCCN1c1ccc2c(c1)O[C@H](C)CCN(C1CC1)S2(=O)=O`: the inhibition is -3.33% (inactive).

As to `O=C(Cn1ncc2c3ccccc3n(Cc3ccccc3)c2c1=O)NCc1ccccn1`, the inhibition is 0.71% (inactive).

With `CCN(CC)CCOc1ccc2c(c1)C(=NNC(=O)c1ccccn1)c1cc(OCCN(CC)CC)ccc1-2`, the inhibition was 105% (active).

Consider `COc1ccc(-n2c(COc3ccccc3)nnc2SCC(=O)Nc2ccc3c(c2)OCO3)cc1`, for which the inhibition is 0.77% (inactive).

For `CCN(CC)CCCNC(=O)Cn1cnc2sc(C)c(S(=O)(=O)N3CCN(c4ncccn4)CC3)c2c1=O`, the inhibition was 31.2% (active).

Consider `Cc1ccc(Cn2cc(COC(=O)N(C)Cc3ccccc3)nn2)cc1`, for which the inhibition is -4.1% (inactive).

`Cc1cc([N+](=O)[O-])nn1Cc1ccc(F)cc1`: the inhibition was 20.9% (active).

As for `CC(C)(C)N(Cc1ccccc1)C(=O)c1ccncc1`, the inhibition is 1.02% (inactive).

Turning to `O=C(Nc1ccc(F)cc1)c1cccnc1N1CCOCC1`, the inhibition is -3.63% (inactive).

Take `FC(F)(F)c1cccc(NC(=S)OC2CCC23CCC(c2ccccc2)CC3)c1` (configuration not stated): the inhibition is -1.02% (inactive).

For `CN(C(=O)COC(=O)c1cc(=O)[nH]c2ccccc12)C1CCCCC1`, the inhibition was -1.98% (inactive).

For the compound `Cc1cc(C)cc(OCC(=O)Nc2cc(NC(=O)COc3cc(C)cc(C)c3)cc(C(=O)O)c2)c1`, the inhibition was -0.86% (inactive).

Take `O=C(CSc1nc2c(c(=O)[nH]1)CCCC2)N1CCCCC1`: the inhibition is 4.3% (inactive).

Turning to `O=C(c1ccccc1)c1ccc(-c2ccccc2C(=O)NC2CCCCN(Cc3ccc(Cl)cc3)C2=O)cc1` (configuration not stated), the inhibition was -0.04% (inactive).

As for `N#Cc1ccc(OC[C@@H](O)CN2CCC(C(O)(c3ccccc3)c3ccccc3)CC2)c(F)c1`, the inhibition is -0.23% (inactive).

For `CCCC(=O)OCC(=O)Nc1cc(Cl)ccc1[N+](=O)[O-]`, the inhibition was -3.24% (inactive).

On to `Cc1noc(C)c1NC(=O)Nc1ccc2c(c1)C(=O)N([C@H](C)CO)C[C@H](C)[C@@H](CN(C)C(=O)Nc1ccc(C(F)(F)F)cc1)O2`, for which the inhibition is -2.17% (inactive).

For the compound `COc1ccc(COC[C@H](CC(C)C)N2CCN(C(=O)c3cccc(C(F)(F)F)c3)CCC2=O)cc1`, the inhibition was 21.1% (active).

On to `CC1CCN(C(=O)c2ncn3c2C(=O)N[C@@H](C)C3)CC1`, for which the inhibition was 22.7% (active).

In the case of `COC(=O)[C@]12C[C@H](CC(=O)NCC34CC5CC(CC(C5)C3)C4)C(=O)N(Cc3ccc(Cl)cc3Cl)C1=C[C@H](COCc1ccccc1)O[C@@H]2C`, the inhibition was -0.14% (inactive).

Regarding `COc1ccc(Cn2ccc3ccc(-c4ccc5ccn(Cc6ccccc6C)c5c4)cc32)cc1`, the inhibition is -0.92% (inactive).

For `C[C@@H]1CN([C@H](C)CO)S(=O)(=O)c2ccc(C#CC3CCCCC3)cc2O[C@H]1CN(C)C(=O)Cc1ccncc1`, the inhibition is 23.8% (active).

For `CC(=O)Nc1ccccc1Sc1ccc2c3c(cccc13)C(=O)N(c1ccc(C)cc1)C2=O`, the inhibition was 21.6% (active).

Turning to `CCN(CC)C(=O)CC[C@@H]1CC[C@]2(CCCN(S(=O)(=O)C3CCCCC3)C2)O1`, the inhibition was -0.55% (inactive).

Take `Cc1ccccc1CN1CCCCC(NC(=O)c2cccc(C#N)c2)C1=O` (configuration not stated): the inhibition was -0.18% (inactive).

For `Cc1ccc(C(=O)OCC(=O)NC2CCCCCCC2)cc1C`, the inhibition was 0.37% (inactive).

In the case of `CC(=O)C1=C(C)NC(=O)NC1c1ccc2c(c1)OCO2` (configuration not stated), the inhibition is 0.08% (inactive).

Regarding `CCOC(=O)[C@]12CCCCC/C=C\1N(Cc1ccc(OC)cc1)C(=O)[C@H]2CC(=O)NCc1ccc(C)o1`, the inhibition was -2.03% (inactive).

`OCCN1CCOCCOCCN(CCO)CCN(CCO)CC1`: the inhibition was -0.79% (inactive).

On to `O=C1CC(c2ccc3c(c2)OCO3)N=C2N(CC3CC3)C/C(=C/c3ccccc3)N12` (configuration not stated), for which the inhibition is -0.7% (inactive).

Consider `Cc1sc2ncn(CC(=O)NCCN(C)C)c(=O)c2c1S(=O)(=O)N1CCC(C)CC1`, for which the inhibition is -1.58% (inactive).

With `Cc1cccc(NC(=O)CSc2nnc(CCNC(=O)OC(C)(C)C)o2)c1C`, the inhibition is 2.63% (inactive).

Turning to `COc1ccc(-c2ccc(CN3C(CC(C)C)C(=O)N(Cc4cn(CC5CCCCC5)nn4)CCS3(=O)=O)cc2)cc1` (configuration not stated), the inhibition is 1.54% (inactive).

Regarding `Cc1cccc(N2CCN(Cc3c(C)n(C)n(-c4ccccc4)c3=O)CC2)c1C`, the inhibition is -0.95% (inactive).

For `CCOC(=O)[C@]12CCCC=C1N(Cc1ccc(OC)cc1)C(=O)[C@@H]2CC(=O)NCc1cccs1`, the inhibition is 0.05% (inactive).

Take `COc1ccc2c(c1)CN1CN(CCc3ccccc3)S(=O)(=O)CC21` (configuration not stated): the inhibition was -5.7% (inactive).

`Cc1ccc(-n2c(SCC(=O)Nc3ccc(S(=O)(=O)Nc4nccs4)cc3)nnc2-c2ccncc2)cc1`: the inhibition is -0.73% (inactive).

For `CN(C)[C@H]1CCN(c2cccc3c2S(=O)(=O)N2CC[C@H](C2)O3)C1`, the inhibition is -0.6% (inactive).

On to `COc1ccc(C(=O)N2CCC(C(=O)Nc3cccc(C)c3)CC2)cc1OC`, for which the inhibition was -2.09% (inactive).

As for `COc1cccc2c1C(=O)c1c(O)c3c(c(O)c1C2=O)CC(O)(C(C)=NNC(=O)c1ccc(Cl)c(Cl)c1)CC3OC1CC(N)C(O)C(C)O1` (configuration not stated), the inhibition is 96% (active).

With `CC(=O)C1(C(=O)Nc2nccs2)CC(c2ccccc2C(F)(F)F)=NO1` (configuration not stated), the inhibition was -0.55% (inactive).

As for `CCOc1ccc(NC(=O)c2ccc(NC(=O)COC(=O)c3ccc(NC(=O)CC#N)cc3)cc2)cc1`, the inhibition was 23.6% (active).

As to `COc1ccc(N2CCN(CCNS(=O)(=O)c3ccc([N+](=O)[O-])cc3)CC2)cc1`, the inhibition was -0.84% (inactive).

Regarding `COc1ccc(CCNC(=O)CCn2c(=O)c3ccccc3n(CC(=O)NCC3CCCO3)c2=O)cc1OC` (configuration not stated), the inhibition is 2.05% (inactive).

`c1csc(-c2nnc(SCc3nc4ccccc4[nH]3)o2)c1`: the inhibition is -2.92% (inactive).

Regarding `Cc1ccccc1NC(=O)COC(=O)c1ccc(Sc2ncn[nH]2)c([N+](=O)[O-])c1`, the inhibition was -0.88% (inactive).

For `CC(NCc1ccco1)C(=O)N1CCCCC1` (configuration not stated), the inhibition is 0.03% (inactive).

Regarding `COC(=O)c1ccc2nc(-c3ccc(F)cc3)c(Cc3ccc(C)cc3)n2c1`, the inhibition is 22.9% (active).

As to `CC(c1ccc(N)cc1)c1cn(C)c2ccccc12` (configuration not stated), the inhibition was 2.19% (inactive).

For the compound `Cc1ccc(Cn2cc(CN3[C@@H](CC(C)C)COc4ccc(Cl)cc4S3(=O)=O)nn2)cc1`, the inhibition is -2.98% (inactive).

For the compound `Nc1[nH]c(/C=C2/CCCCC2n2[nH]c(=O)n(-c3ccccc3)c2=O)c(Cc2ccccc2)[n+]1Cc1ccccc1` (configuration not stated), the inhibition is 15.8% (inactive).

For `Cc1ccccc1NC(=O)CN1C(=O)N/C(=C\c2cccn2-c2cccc(C(=O)O)c2)C1=O`, the inhibition is 74.8% (active).

For `CCCSc1ccc([C@H]2N[C@@](Cc3ccccc3)(C(=O)OC)[C@H]3C(=O)N(C)C(=O)[C@@H]23)cc1`, the inhibition was 2.8% (inactive).

As for `c1coc(CCNc2ncnc3ccc(-c4ccc5c(c4)OCO5)cc23)c1`, the inhibition is -3.63% (inactive).

`COc1ccc(Cn2c(=O)oc3ccccc32)cc1`: the inhibition is -0.71% (inactive).

On to `O=C(c1ccncc1)N1CC[C@H]2[C@H](CCCN2Cc2ccc(F)cc2)C1`, for which the inhibition is -0.99% (inactive).

`O=S1(=O)c2c(cccc2N2CCSCC2)Oc2ccccc2CN1Cc1cn(Cc2ccc(F)cc2)nn1`: the inhibition is 2.59% (inactive).

`CCOCCOC(=O)C1=C(C)NC(=O)NC1c1ccc2c(c1)OCO2` (configuration not stated): the inhibition was 31.3% (active).

In the case of `Cc1cc(C)cc(OCC(=O)NCc2cc(C)nc3ccccc23)c1`, the inhibition is 37.5% (active).

`COc1ccccc1CCNC(=O)C1CCN(c2nc(C)cc(C)n2)CC1`: the inhibition was 2.65% (inactive).

What is called inhibition is the drop in the measured response relative to a control, in per cent.
